Results reported in PubChem BioAssay (NCATS).
Unmarked numbers belong to inactive results. Results filed as inconclusive are left out. Entries that show only a call come without a potency. Active and inactive are the calls of the source. Calls come from the whole dose curve; as a rule, active = well fitted curve in the direction sought with a large enough effect; inconclusive = small, poorly fitted or top-dose-only effect, or another doubt; inactive = no such curve, though single readings can be large; an effect the other way counts as inactive or inconclusive.

Test: Cell Viability - Renal Proximal Tubule (AID 545); note: nearly all actives have a fitted effect of over 40% in size
Conditions: renal proximal tubule cells viability, primary cells of rat origin; series mostly up to 91.7 µM
How it was run: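 Rat renal proximal tubule primary cells, 1000/well, exposed to compounds for 40 hr at 37 °C in complete medium; cellular ATP read by CellTiter-Glo luminescence. AC50 from concentration-response fitted with standard Hill equation.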

SMILES	Potency
C=CCOC(=O)CCCCCCCC	inactive
CC(=O)CCc1ccccc1	inactive
c1ccsc1	inactive
NC(=O)c1ccccc1[N+](=O)[O-]	inactive
O=C(O)/C=C/C(=O)O	inactive
O=C(O)c1ccc(CO)o1	inactive

Test: Cell Viability - Mesenchymal (AID 546);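 note: cells exposed to compound for 40 hours before reading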
Conditions: mesenchymal cells viability, qHTS; series mostly up to 91.7 µM
How it was run: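 In this qHTS cytotoxicity format, glomerulus-derived human mesenchymal kidney cells received compound for 40 hr, then luciferase-based ATP quantitation. Concentration-response data were fitted with the Hill equation.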

SMILES	Potency
O=C(O)c1c(Cl)cccc1Cl	inactive
CC(=O)CC(C)C	inactive
NC(=O)/N=N/C(N)=O	inactive
O=C(Cl)c1cccc([N+](=O)[O-])c1	inactive
CCCCC(=O)N(C)C	inactive
CSCCC=O	inactive
CCCCC(C=O)CC (stereo not given)	inactive
O=Cc1cccc(Br)c1	inactive
C=CCn1c(=O)n(CC=C)c(=O)n(CC=C)c1=O	inactive
CCOc1cc(OCC)c(C(C)=O)cc1OCC	inactive
CCC(C)=O	inactive
O=C1OC(=O)c2c(Cl)c(Cl)c(Cl)c(Cl)c21	inactive
CC=O	inactive
CCOc1ccccc1N	inactive
Cc1ccc(C(C)(C)C)cc1	inactive
CC(N)CN (stereo not given)	inactive
O=C1CCC(=O)O1	inactive
O=[N+]([O-])c1ccc(NCCO)c(OCCO)c1	inactive
ClCCl	inactive
Cc1ccc(C)o1	inactive

SMILES	Potency
NC(=S)NNC(N)=S	inactive
Clc1ccc(Cl)c(Cl)c1Cl	inactive
O=C(Cl)c1ccccc1[N+](=O)[O-]	inactive
Nc1cccc(N)c1	inactive
CC(C)=C1CCC(C)CC1=O (stereo not given)	inactive
Nc1ccc(F)cc1F	inactive
COC(=O)CCC(=O)OC	inactive
CCc1ccccc1	inactive
CC(=O)OCCC(C)C	inactive
C[C@@H]1CC2(OC3C[C@@]4(C)C5=CC[C@H]6C(C)(C)C(O[C@@H]7OC[C@@H](O)[C@H](O)[C@H]7O)CC[C@@]67C[C@@]57CC[C@]4(C)C31)OC(O)C1(C)OC21 (stereo not given in full)	inactive
CC(=O)Nc1ccc(N)cc1	inactive
CN(C)c1cccc(O)c1	inactive
Nc1ccccc1S(=O)(=O)O	inactive
C=CCOC(=O)CCCCCCCC	inactive
CC(=O)CCc1ccccc1	inactive
c1ccsc1	inactive
NC(=O)c1ccccc1[N+](=O)[O-]	inactive
O=C(O)/C=C/C(=O)O	inactive
O=C(O)c1ccc(CO)o1	inactive

Test: Cellular Toxicity (caspase-3) HepG2 (AID 654);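 note: cells exposed to compound for 16 hours before reading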
Conditions: HepG2 caspase-3 activation, luminescence; series mostly up to 92.2 µM
How it was run: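 Caspase 3/7 activation is measured as a luminescence increase (aminoluciferin substrate) after 16 h compound exposure of human hepatocarcinoma HepG2 cells. AC50 values are Hill fits, scaled between DMSO baseline and 100 uM tamoxifen stimulation.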

SMILES	Potency
O=C(O)c1c(Cl)cccc1Cl	inactive
CC(=O)CC(C)C	inactive
NC(=O)/N=N/C(N)=O	inactive
CCCCC(=O)N(C)C	inactive
CCCCC(C=O)CC (stereo not given)	inactive
O=Cc1cccc(Br)c1	inactive
CCOc1cc(OCC)c(C(C)=O)cc1OCC	inactive
CCC(C)=O	inactive
CC=O	inactive
CCOc1ccccc1N	inactive
O=C1CCC(=O)O1	inactive
O=[N+]([O-])c1ccc(NCCO)c(OCCO)c1	inactive
Cc1ccc(C)o1	inactive
NC(=S)NNC(N)=S	inactive
Clc1ccc(Cl)c(Cl)c1Cl	inactive
O=C(Cl)c1ccccc1[N+](=O)[O-]	inactive
CC(C)=C1CCC(C)CC1=O (stereo not given)	inactive
Nc1ccc(F)cc1F	inactive
CCc1ccccc1	inactive
C[C@@H]1CC2(OC3C[C@@]4(C)C5=CC[C@H]6C(C)(C)C(O[C@@H]7OC[C@@H](O)[C@H](O)[C@H]7O)CC[C@@]67C[C@@]57CC[C@]4(C)C31)OC(O)C1(C)OC21 (stereo not given in full)	inactive
CC(=O)Nc1ccc(N)cc1	inactive
CN(C)c1cccc(O)c1	inactive
Nc1ccccc1S(=O)(=O)O	inactive
C=CCOC(=O)CCCCCCCC	inactive
CC(=O)CCc1ccccc1	inactive
c1ccsc1	inactive
NC(=O)c1ccccc1[N+](=O)[O-]	inactive
O=C(O)/C=C/C(=O)O	inactive
O=C(O)c1ccc(CO)o1	inactive

Test: Cellular Toxicity (caspase-3) Jurkat (AID 655);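 note: cells exposed to compound for 16 h at 37 °C before reading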
Conditions: Jurkat caspase-3 activation, luminescence; caspase-3 activation: at 92.2 µM (top of the series), DMSO = 0%, tamoxifen = 100%
How it was run: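 Jurkat cells (5000/well) in complete medium exposed 16 h at 37 C; caspase-3/7 activity read by Caspase-Glo luminescence after 20 min at room temperature. Normalized to DMSO and 100 uM tamoxifen; AC50 from Hill fits.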

SMILES	caspase-3 activation [%]
O=C(O)c1c(Cl)cccc1Cl	0.737
CC(=O)CC(C)C	-2.68
NC(=O)/N=N/C(N)=O	-2.04
CCCCC(=O)N(C)C	-0.841
CSCCC=O	-1.33
C=CCn1c(=O)n(CC=C)c(=O)n(CC=C)c1=O	-0.997
CCOc1cc(OCC)c(C(C)=O)cc1OCC	-0.274
CCC(C)=O	-0.0185
O=C1OC(=O)c2c(Cl)c(Cl)c(Cl)c(Cl)c21	0.457
CC=O	-1.03
CCOc1ccccc1N	0.926
CC(N)CN (stereo not given)	2.43
O=C1CCC(=O)O1	1.09
O=[N+]([O-])c1ccc(NCCO)c(OCCO)c1	3.12
Cc1ccc(C)o1	1.7
NC(=S)NNC(N)=S	0.7

SMILES	caspase-3 activation [%]
Clc1ccc(Cl)c(Cl)c1Cl	-1.65
O=C(Cl)c1ccccc1[N+](=O)[O-]	0.685
Nc1cccc(N)c1	0.427
CC(C)=C1CCC(C)CC1=O (stereo not given)	-1.31
Nc1ccc(F)cc1F	1.31
COC(=O)CCC(=O)OC	1.38
CCc1ccccc1	1.71
CC(=O)OCCC(C)C	0.836
C[C@@H]1CC2(OC3C[C@@]4(C)C5=CC[C@H]6C(C)(C)C(O[C@@H]7OC[C@@H](O)[C@H](O)[C@H]7O)CC[C@@]67C[C@@]57CC[C@]4(C)C31)OC(O)C1(C)OC21 (stereo not given in full)	2.56
CC(=O)Nc1ccc(N)cc1	0.0249
Nc1ccccc1S(=O)(=O)O	1.01
c1ccsc1	0.61
NC(=O)c1ccccc1[N+](=O)[O-]	-0.0168
O=C(O)/C=C/C(=O)O	1.23
O=C(O)c1ccc(CO)o1	1.29
